Bioassay records: PubChem, National Center for Advancing Translational Sciences (NCATS)
Lassa entry inh: inhibitors of Lassa virus binding or cell entry. Potency, µM (highest dose often 37.9 µM), without a hit: at the highest dose activity change, negative = inhibition, hits mostly inhibitors. Lassa virus pseudotype entry inhibition, cell reporter. AID 540256. 1.2% of 300,000 active; calls by dose curve; tested in HEK293 cells; note: potency is the fitted concentration of half-maximal effect; % is set by controls: 0 for no effect and ±100 for the full control effect; nearly all actives have a fitted effect of over 50% in size
MARV entry inh: Marburg virus entry inhibition. Marburg virus pseudotyped entry inhibition, cell reporter. Potency, µM (titrated, usually from 37.8 µM), without a hit: top-dose activity change, negative = inhibition, usual class: inhibitors. 1.8% of 300,000 active. AID 540276; calls by dose curve; tested in HEK293 cells; note: potency is the fitted concentration of half-maximal effect; % is set by controls: 0 for no effect and ±100 for the full control effect
Pf growth 48h: P. falciparum growth inhibition at 48 hours (one generation). Potency, µM (doses to about 28.7 µM), for the others: at the highest dose activity change, negative = inhibition, usual class: inhibitors. P. falciparum luciferase growth in erythrocytes, 48 h. 5.9% of 310,000 active. AID 504832; note: potency is the fitted concentration of half-maximal effect; % is set by controls: 0 for no effect and ±100 for the full control effect
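First compound was added to culture medium, then infected red cells at 0.1% parasitemia and 2% hematocrit (final). After incubation at 37 C under 5% CO2, luciferase detection reagent was dispensed and light output recorded.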
Cycloheximide cs: affects cycloheximide protein synthesis inhibition readout, counter-screen | cell reporter, cycloheximide protein synthesis inhibition counterscreen | max response, % | 12% of 300,000 active; in the data active = max response mostly above about 13%, no sharp cut-off; inactive = mostly below about 14%; note: read at 38.3 µM for the half of the compounds with a filed dose; 0% is about no effect
Pf growth 96h: P. falciparum growth inhibition at 96 hour, primary screen for plastid delayed-death inhibitors. 6.9% of 320,000 active. P. falciparum luciferase reporter growth, 96 h. Potency, µM (top dose mostly 28.7 µM), for inactives: at the highest dose activity change, negative = inhibition, hits mostly inhibitors; note: potency is the fitted concentration of half-maximal effect; % is set by controls: 0 for no effect and ±100 for the full control effect
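Parasite growth measured via integrated firefly luciferase reporter in P. falciparum. Infected erythrocytes at 2% hematocrit, 0.05% parasitemia final were treated 96 hours at 37 C under 5% CO2, and luminescence was read.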
Shiga inhibitor: Shiga toxin inhibition. 9.2% of 290,000 active. inhibition, % at 38.7 µM. Vero cells, Shiga toxin protein synthesis inhibition reporter; in the data active = inhibition mostly above about 28%, no sharp cut-off; inactive = mostly below about 43%; note: 0% is about no effect
An asterisk follows results filed as active; ? = inconclusive; nt = not tested or not shown; [ ] = another dose, or the depositor's remark. An excerpt weighted towards active compounds, which were near 19% of everything screened. Unless noted, calls come from the whole dose curve; as a rule, active = well fitted inhibition curve with a large enough effect; inconclusive = small, poorly fitted or top-dose-only effect, or another doubt; inactive = no such curve, though single readings can be large or run the other way.

SMILES | Lassa entry inh | MARV entry inh | Pf growth 48h | Cycloheximide cs | Pf growth 96h | Shiga inhibitor
CC1CCC(NC(=O)c2cc(S(=O)(=O)N3CCCCC3)ccc2N2CCOCC2)CC1 (configuration not stated) | -9.2% | -5.2% | 9.28µM* | nt | ? | nt
CCOc1ccccc1OCC(=O)Nc1cccc(S(=O)(=O)N2CCCCCC2)c1 | ? | ? | ? | nt | 13.1µM* | nt
CN1CCC(=NNC(=O)C(=O)NC2CCCCC2)CC1 | 1.0% | 17.9% | nt | -3.2 | -0.5% | -6.6
CC(=O)NC12CC3CC(C1)CC(C(=O)OCC(=O)Nc1ncc(Cl)cc1Cl)(C3)C2 | -0.9% | -25.0% | ? | -1.3 | 11.7µM* | -0.4
CCc1c(C)[nH]c2ccccc2c1=O | 0.4% | -9.8% | 1.65µM* | -2.9 | 101.7% | -19.9
CCC(=O)Nc1ccc(Cl)c(NC(=S)NC(=O)COc2ccccc2)c1 | -3.4% | 3.6% | 25.9% | 10.1 | 34.9% | -2.5
CCc1ccc(NC(=O)CN2CCN(c3ccc(OC)cc3)CC2)cc1 | -3.4%[46.1 µM] | 5.7%[46.1 µM] | nt | nt | nt | nt
COc1ccc(Cl)cc1NC(=O)c1[nH]c(C)c(C(C)=O)c1C | 0.5% | -3.4%[46.1 µM] | 53.7% | -2.2 | 30.3% | -6.8
CCOC(=O)c1[nH]c(C)c(C(=O)NC2CCCCCC2)c1C | -0.4% | 17.3% | 9.9% | -2.9 | 9.28µM* | 23.6
CC(C)(C)C1CCC(=O)N(CCOc2ccccc2)CC1 (configuration not stated) | nt | nt | 52.2% | 27.5* | -27.6% | 43.0*
Cc1cccc(C(=O)N[C@H](C(=O)OCC(=O)NC(=O)c2cccn2C)C(C)C)c1 | -7.5%[46.1 µM] | 3.2%[46.1 µM] | 6.8% | 31.8* | 26.3% | -5.8
CCN(CC)Cc1cc2ccccc2c2c1COC2 | 5.8% | -1.1% | 9.6% | -2.2 | 1.0% | 9.9
COC(=O)[C@@]12CCCN1[C@H](c1ccc(-c3ccccc3)cc1)[C@@H]1C(=O)N(C)C(=O)[C@@H]12 | nt | nt | 7.38µM* | nt | ? | nt
CCc1ccc2oc(=O)cc(CN3CCN(CCO)CC3)c2c1 | 7.6% | 7.9% | -0.6% | -2.3 | 0.0% | 51.1
COc1ccccc1/C=C/C(=O)Nc1cccnc1 | ? | -3.3% | 38.7% | 37.3* | ? | 156.4*
O=C(CCc1nnc(COc2ccccc2)o1)NCCc1cccs1 | nt | nt | -6.7% | -2.2 | 10.4µM* | 5.2
CCOc1cc(C(=O)Nc2cccnc2)cc(OCC)c1OCC | nt | nt | ? | 0.3 | 100.5% | 22.5
C=C1C(=O)OC2C1CCC(C)C1C=CC(=O)C12C (configuration not stated) | ? | 11.2µM* | nt | nt | nt | nt
Cn1c(SCC(=O)c2ccc3c(c2)OCCO3)nnc1C1CC1 | -1.3% | 9.2% | 25.9% | 17.6* | ? | 43.7*
O=C(CC1NCCNC1=O)OCc1ccccc1 (configuration not stated) | -2.0% | -24.2%[46.1 µM] | 4.4% | 3.5 | nt | 23.8
CCN(CC)S(=O)(=O)c1ccc(N2CCOCC2)c(NC(=O)c2cc(C)cc(C)c2)c1 | -21.9% | -19.9% | 10.4µM* | -3.1 | ? | -2.9
CC(C(=O)N1c2ccccc2CCc2ccccc21)n1nnc(-c2ccc(N(C)C)cc2)n1 (configuration not stated) | ? | ? | 7.38µM* | -1.5 | 0.8% | -13.2
COc1ccc(Cc2nnc(NC(=O)Nc3ccccc3F)s2)cc1OC | nt | nt | ? | -1.3 | 11.7µM* | -10.7
O=C(N/N=C/c1ccc(O)cc1O)c1ccc(CN2C(=O)c3cccc4cccc2c34)cc1 | 5.17µM* | 3.16µM* | ? | -0.3 | ? | -3.6
CC(=O)Nc1ccc2c(c1)C(=O)c1ccc(Cl)cc1-2 | -0.8% | 8.5% | nt | nt | nt | nt
SMILES | Lassa entry inh | MARV entry inh | Pf growth 48h | Cycloheximide cs | Pf growth 96h | Shiga inhibitor
Cc1ncoc1C(=O)Nc1ccc(Oc2ccccc2)cc1 | 1.4% | 17.1% | 120.9% | 53.6* | -8.9% | 153.3*
CC(C)(C)c1nn(-c2ccccc2)c2[nH]c(=O)c(CNc3ccc4c(c3)OCCO4)cc12 | 19.9% | -2.6% | nt | 16.4* | ? | 30.2
O=C(O)c1ccccc1C(=O)Nc1ccc(Oc2ccccc2)cc1 | 3.1% | 1.1%[46.1 µM] | 0.9% | 12.8 | 29.5% | 54.7
CCOC(=O)c1cc(-c2ccccc2)n[nH]1 | ? | 9.3% | 138.9% | 18.6* | 227.2% | 46.9*
COc1cccc(-c2cc(C(=O)Nc3cc(C)n(Cc4ccc(Cl)cc4)n3)no2)c1 | -29.4% | ? | 10.4µM* | -0.3 | 22.3% | -1.6
COC(=O)n1c(=O)oc2cc(S(=O)(=O)N3CCCCC3)ccc21 | -15.4% | ? | -11.6% | -1.7 | 159.5% | -8.6
CCCc1ccc2oc(C(=O)N3CCC(O)CC3)c(C)c2c1 | nt | nt | 31.3% | 44.3* | 19.1% | 70.0*
CC(C)Oc1ccc(C(=O)N2CCC(c3nc4ccccc4o3)CC2)cc1 | 3.5%[46.1 µM] | 10.2%[46.1 µM] | nt | nt | nt | nt
Cc1occc1C(=O)N1CCCC(N2CCN(c3cccc(C(F)(F)F)c3)CC2)C1 (configuration not stated) | nt | nt | -26.8% | -2.2 | -19.7% | -5.0
Cc1ccc(CCNC(=O)CCS(=O)(=O)c2ccc3c(c2)oc(=O)n3C)cc1 | 12.1%[46.1 µM] | nt | -1.8% | -10.9 | ? | -8.5
C=C1C(=O)OC2CC(C)C3C=CC(=O)C3(C)C(O)C12 (configuration not stated) | 1.26µM* | 0.631µM* | nt | nt | nt | nt
CC(C)(C)C(=O)Nc1ccc(C(=O)Nc2cccc(Oc3ccc(C(=O)O)c(C(=O)O)c3)c2)cc1 | nt | nt | 1.8% | -3.0 | -23.1% | -16.9
CCOc1ccc(NC(=O)C(Cc2ccccc2)NS(=O)(=O)c2ccc3c(c2)oc(=O)n3C)cc1 (configuration not stated) | 1.7%[46.1 µM] | 7.8%[46.1 µM] | nt | nt | nt | nt
CC(C)(C)c1nn(-c2ccccc2)c2[nH]c(=O)c(CNCc3ccco3)cc12 | 0.2% | -13.1% | ? | 12.4 | ? | 17.5
O=C(NCCC1CCCCN1S(=O)(=O)c1ccccc1)C(=O)NCc1cccnc1 (configuration not stated) | -3.2% | 17.7% | 0.1% | nt | ? | nt
Cn1cccc1C(=O)NC(=O)COC(=O)c1ccc(O)cc1 | 5.0% | 11.2% | nt | 19.2 | -3.5% | 23.4
O=C(Oc1c(Br)cc(Br)c2cccnc12)N1CCCCC1 | 7.0% | ? | -14.1% | 32.0* | ? | 24.0
CCOc1ccc(-c2cc(C(=O)NCc3ccc(OCC)c(OC)c3)[nH]n2)cc1 | 6.9%[46.1 µM] | nt | nt | nt | nt | nt
O=C1NC(=Nc2ccccc2)c2c1cccc2[N+](=O)[O-] | 6.4% | 3.2% | ? | 18.8* | -98.4% | 20.9
Cc1ccc(-c2nnc(-c3ccccc3)o2)cc1Br | 12.2% | 14.6% | nt | nt | nt | nt
